Results on eight molecules are retold here after PubChem BioAssay (NCATS).

A number with no mark means an inactive call. Inconclusive results are not listed. Active and inactive are the calls of the source. Unless noted, calls come from the whole dose curve; as a rule, active = well fitted curve in the direction sought with a large enough effect; inconclusive = small, poorly fitted or top-dose-only effect, or another doubt; inactive = no such curve, though single readings can be large; an effect the other way counts as inactive or inconclusive.

Test [1] can be described thus: AP1 Signaling Pathway (AID 357; active = well fitted curve in either direction with a large enough effect, not every such curve was filed as active;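 note: ME-180 reporter cells stimulated with EGF at its EC50 level; % is set by controls: 0 for no effect and ±100 for the full control effect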). The conditions noted are these: ME-180 AP-1-bla reporter, EGF-induced, beta-lactamase ratio, 5 h; at 7.69 µM (top of the series) unless noted. The method, boiled down:
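In this screen, ME-180 cells in Opti-MEM with 0.5% dialyzed FBS received EC50 EGF and compound titrations for 5 h. AP-1 reporter beta-lactamase was detected via CCF4 ratio, giving AC50 for positive and negative modulators.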

In test [2] the target is Cytochrome P450 1A2 (Homo sapiens) (UniProt P05177). The test can be described thus: p450-cyp1a2 (AID 410; calls by dose curve; note: potency is the fitted concentration of half-maximal effect;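 for activity change, negative = inhibition: -100% = full effect of reference inhibitor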). In short, it runs like this:
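Read-out is luminescence from luciferin produced by CYP1A2 demethylation of Luciferin-ME (100uM, at Km). Detection reagent stopped the 60 min NADPH-dependent reaction; signals were normalized to 57 uM furafylline.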

Test [3] in a line: NFAT Signaling Pathway (AID 444; active = well fitted curve in either direction with a large enough effect, not every such curve was filed as active;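 note: carbachol stimulus at about its EC50 of 1 µM final; % is set by controls: 0 for no effect and ±100 for the full control effect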). The conditions noted are these: Jurkat NFAT-bla M1, carbachol, beta-lactamase ratio, 5 h; at 7.69 µM (top of the series) unless noted. In short, it runs like this:
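Read-out: CCF4 FRET ratio (460 nm/530 nm) after 1 h RT dye loading, used for %activity and AC50 from titration series. Cells: Jurkat NFAT-β-lactamase/M1 line, treated with compound plus 1 uM carbachol for 5 h, 37 °C.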

The nature of test [4]: Stat Signaling Pathway (AID 446; active = well fitted curve in either direction with a large enough effect, not every such curve was filed as active;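 note: ME-180 cervical cancer cells given 40 pM IL-6 alongside compound; SIE-controlled beta-lactamase reporter measured as 460/530 nm FRET emission ratio; % is set by controls: 0 for no effect and ±100 for the full control effect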). The conditions noted are these: ME-180 (cervical carcinoma) SIE beta-lactamase reporter, IL-6 stimulated, 5 h; at 7.69 µM (top of the series) unless noted. In short, it runs like this: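 Overnight-plated ME-180 cells bearing a STAT Inducible Element beta-lactamase reporter; 5 h co-exposure to compound and 40 pM IL-6; values normalized to 300 pM IL-6 and 125 nM JAK inhibitor controls.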

The target in test [5] is Mitogen-activated protein kinase 10 (Mus musculus) (UniProt Q61831). Description: JNK3 AlphaScreen Assay (AID 530; active = well fitted curve in either direction with a large enough effect, not every such curve was filed as active;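 note: kinase came from lysate of stimulated human HepG2 cells; signal reports phosphorylation of biotinylated GST-cJun 1-79 at Ser73 with 10 µM ATP; % is set by controls: 0 for no effect and ±100 for the full control effect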). The method, boiled down:
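Kinase buffer: 20 mM Tris-HCl pH 7.6, 10 mM MgCl2, 1 mM DTT, 0.1 mM Na3VO4, 0.01% Tween-20; ATP 10 uM. Substrate biotin-GST-cJun(1-79), enzyme from activated HepG2 lysates. Detection by Ser73 phospho-antibody AlphaScreen.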
In general terms: In Alpha technology, singlet oxygen from a donor bead excites a nearby acceptor bead.

Test [6] deals with Cytochrome P450 2C9 (Homo sapiens) (UniProt P11712). The test can be described thus: qHTS Assay for Inhibitors and Substrates of Cytochrome P450 2C9 (AID 883). Note: nearly all actives have a fitted effect of over 60% in size. The method, boiled down: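 Luminescent read-out of deoxyluciferin hydroxylation, normalized to 57uM sulphaphenazole (AC100). Reaction: 10nM enzyme, 100uM Luciferin-H (equal to KM), 25mM KPO4, 10 min compound preincubation, then 60 min with NADPH regeneration, both at 37C.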
Sequence of Cytochrome P450 2C9 (Homo sapiens) (P11712 whole entry, looked up): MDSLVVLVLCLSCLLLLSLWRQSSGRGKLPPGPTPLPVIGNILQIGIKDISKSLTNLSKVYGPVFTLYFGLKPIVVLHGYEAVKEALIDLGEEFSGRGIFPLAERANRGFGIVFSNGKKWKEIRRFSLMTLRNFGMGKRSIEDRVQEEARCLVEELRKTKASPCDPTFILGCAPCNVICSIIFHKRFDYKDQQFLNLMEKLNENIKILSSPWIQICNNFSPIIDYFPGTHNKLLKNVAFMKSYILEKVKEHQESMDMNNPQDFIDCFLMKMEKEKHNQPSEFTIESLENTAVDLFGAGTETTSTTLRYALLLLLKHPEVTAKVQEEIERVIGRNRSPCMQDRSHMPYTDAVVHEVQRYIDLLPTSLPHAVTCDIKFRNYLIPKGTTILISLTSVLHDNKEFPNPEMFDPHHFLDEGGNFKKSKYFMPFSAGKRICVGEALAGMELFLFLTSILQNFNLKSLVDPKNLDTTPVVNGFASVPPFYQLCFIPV

Test [7] addresses 3',5'-cyclic-AMP phosphodiesterase 4B (Homo sapiens) (UniProt Q07343). The test can be described thus: qHTS Assay for Inhibitors of PDE-IV (AID 607; active = well fitted activation curve with a large enough effect in the main read-out, with a control signal flat, not every such curve was filed as active; note: % of control where 0% means no effect). In short, it runs like this:
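Live HEK293 cells with a modified cyclic nucleotide-gated (CNG) channel report intracellular cAMP via membrane-potential dye fluorescence (ex 535/em 590 nm). Endogenous PDE-IV was targeted. Compounds were tested at up to 22.9 uM final; RO 20-1724 100 uM served as control.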
On the technique in general: qHTS replaces the single test concentration by a dilution series.

Test [8] addresses Cytochrome P450 2D6 (Homo sapiens) (UniProt P10635). Description: qHTS Assay for Inhibitors and Substrates of Cytochrome P450 2D6 (AID 891). Note: nearly all actives have a fitted effect of over 60% in size. Note: potency is the fitted concentration of half-maximal effect. In short, it runs like this: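 Luminescent read-out of luciferin formed by 5 nM human CYP2D6 demethylating 30 uM Luciferin-ME EGE (Km level) over 60 min at room temperature after NADPH regeneration addition. Data normalized to full inhibition by 1.43 uM quinidine.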

Test [9] concerns the target Cytochrome P450 2C19 (Homo sapiens) (UniProt P33261). Description: qHTS Assay for Inhibitors and Substrates of Cytochrome P450 2C19 (AID 899). Note: % is set by controls: 0 for no effect and ±100 for the full control effect; nearly all actives have a fitted effect of over 60% in size. In short, it runs like this: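 Luminescence readout of luciferin formed from 10uM Luciferin-H EGE (KM level) by 5 nM CYP2C19 in 50mM KPO4. 60 min NADPH-driven reaction at 37C after 10 min compound preincubation; data scaled to 57uM ketoconazole inhibition.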

For test [10], the target named is Glucocorticoid receptor (Homo sapiens) (UniProt P04150). The test can be described thus: GR-GFP Redistribution (AID 450;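 active = compounds whose dose series gives a full or clear partial fitted curve of increased nuclear translocation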; note: potency is the fitted concentration of half-maximal effect). The conditions noted are these: U2OS GR-GFP nuclear translocation, laser cytometry, 2 h.
Sequence of Glucocorticoid receptor (Homo sapiens) (P04150 whole entry, looked up, the tested form may be a part): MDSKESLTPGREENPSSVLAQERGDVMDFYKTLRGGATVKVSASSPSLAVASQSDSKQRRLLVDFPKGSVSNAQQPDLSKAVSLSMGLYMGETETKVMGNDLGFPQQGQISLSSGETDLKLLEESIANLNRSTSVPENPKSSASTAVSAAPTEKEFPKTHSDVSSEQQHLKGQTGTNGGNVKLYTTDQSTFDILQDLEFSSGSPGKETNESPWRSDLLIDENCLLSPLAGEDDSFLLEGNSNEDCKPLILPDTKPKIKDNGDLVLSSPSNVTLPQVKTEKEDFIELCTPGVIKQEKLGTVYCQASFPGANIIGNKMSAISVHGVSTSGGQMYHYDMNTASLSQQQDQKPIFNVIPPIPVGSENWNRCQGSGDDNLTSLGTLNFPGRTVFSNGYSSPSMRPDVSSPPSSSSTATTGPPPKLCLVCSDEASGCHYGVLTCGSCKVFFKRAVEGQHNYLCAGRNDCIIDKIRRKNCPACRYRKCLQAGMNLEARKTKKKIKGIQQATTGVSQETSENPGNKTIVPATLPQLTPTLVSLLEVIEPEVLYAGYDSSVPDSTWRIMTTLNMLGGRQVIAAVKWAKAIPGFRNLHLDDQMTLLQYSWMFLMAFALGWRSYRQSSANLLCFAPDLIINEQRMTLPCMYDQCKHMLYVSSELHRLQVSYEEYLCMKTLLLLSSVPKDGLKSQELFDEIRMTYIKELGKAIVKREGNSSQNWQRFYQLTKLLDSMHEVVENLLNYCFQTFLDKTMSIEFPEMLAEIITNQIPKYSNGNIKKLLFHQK
Test [11] addresses Guanine nucleotide-binding protein G(i) subunit alpha-1 (Homo sapiens) (UniProt P63096). The test can be described thus: qHTS Assay for Inhibitors of RGS12 GoLoco Motif Activity (Green Fluorophore) (AID 879).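 Note: 0% = labeled peptide with Gαi1 and full inhibition = labeled peptide alone without protein; negative values mean loss of peptide binding seen as reduced polarization.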 In short, it runs like this:
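A drop in FITC polarization marked displacement of the FITC-tagged RGS12 GoLoco peptide (10 nM) from Gαi1 (50 nM). Compounds were incubated 10 min at room temperature in Tris pH 7.5 buffer containing 150 mM NaCl, 0.1 mM GDP and 0.05% NP40; unlabeled peptide titration served as control.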

A short description of test [12]: qHTS Assay for Identification of Small Molecule Agonists for Thrombopoietin (TPO) Signaling Pathway (AID 917). Note: % is set by controls: 0 for no effect and ±100 for the full control effect. In short, it runs like this:
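Quantitative HTS for pathway activators: compounds were pin-transferred onto IL-3-starved Ba/F3 cells expressing human TPO receptor, TPO was added at its EC50 (26 pM final), and after 24 hrs at 37 C reporter luciferase was measured.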

The target of test [13] is Muscarinic acetylcholine receptor M1 (Rattus norvegicus) (UniProt P08482). The test can be described thus: qHTS Assay for Antagonists of Acetylcholine Muscarinic M1 Receptor: Kinetic Measurement of Intracellular Calcium Response (AID 943).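 For activity change, negative = inhibition: Fluo-4 calcium signal as peak divided by basal fluorescence over 4 min.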 Note: nearly all actives have a fitted effect of over 75% in size. Note: potency is the fitted concentration of half-maximal effect. The method, boiled down: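 Quantitative HTS in CHO-M1 (rat receptor) cells: 10 min compound exposure ahead of 100 nM carbachol, Fluo-4 fluorescence followed 4 min, value expressed as peak-to-basal ratio.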
Sequence of Muscarinic acetylcholine receptor M1 (Rattus norvegicus) (P08482 whole entry, looked up): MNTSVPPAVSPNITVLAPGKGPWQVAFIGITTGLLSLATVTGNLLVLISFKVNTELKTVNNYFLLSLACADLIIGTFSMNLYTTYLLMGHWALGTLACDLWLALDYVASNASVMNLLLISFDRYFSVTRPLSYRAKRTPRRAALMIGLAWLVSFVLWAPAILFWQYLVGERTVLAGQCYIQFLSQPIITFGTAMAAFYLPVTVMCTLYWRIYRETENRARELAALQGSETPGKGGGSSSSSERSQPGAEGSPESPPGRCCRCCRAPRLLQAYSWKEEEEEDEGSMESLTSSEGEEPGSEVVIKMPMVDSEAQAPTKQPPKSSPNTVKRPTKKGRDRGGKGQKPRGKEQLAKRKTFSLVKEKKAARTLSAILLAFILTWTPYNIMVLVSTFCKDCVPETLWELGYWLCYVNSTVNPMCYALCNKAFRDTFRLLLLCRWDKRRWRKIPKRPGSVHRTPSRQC

The target is the same in test [14]. The test can be described thus: qHTS Assay for Antagonists of Acetylcholine Muscarinic M1 Receptor: Measurement of IP-One Response (AID 944). Note: nearly all actives have a fitted effect of over 75% in size. In short, it runs like this:
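Antagonism was measured as loss of carbachol-driven (EC80) IP1 accumulation in CHO cells carrying rat M1, using a homogeneous IP-One TR-FRET kit read at 620 and 665 nm.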

Test [15] has as its target Pyruvate kinase (Leishmania mexicana) (UniProt Q27686). Description: qHTS Validation Assay for Inhibitors of Leishmania Mexicana Pyruvate Kinase (AID 945).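 Note: 0% = DMSO only neutral control wells.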 In short, it runs like this: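 The enzyme is a highly purified E451W mutant of LmPYK used at 0.2 nM. It converts 0.5 mM PEP and 0.1 mM ADP over 1 h at room temperature; product ATP is quantified by luciferase luminescence relative to DMSO controls.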

For test [16], the target named is Alpha-galactosidase A (Homo sapiens) (UniProt P06280). The test can be described thus: Counterscreen for Glucocerebrosidase Inhibitors: qHTS Assay for Human alpha-Galactosidase at pH 4.5 (AID 992). Note: 0% is about no effect. In short, it runs like this:
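Each compound is preincubated briefly with 2 nM enzyme before substrate addition (80 uM); plates then sit 20 min at ambient temperature, are quenched with 1M NaOH/1M glycine, and read fluorometrically.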

Test [17] addresses alpha-glucosidase (Oryza sativa, rice) (UniProt Q653V4). Description: Counterscreen for Glucocerebrosidase Inhibitors: qHTS Assay for Rice alpha-Glucosidase at pH 5.0 (AID 997).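 Note: 0% = full activity with enzyme and -100% = basal without enzyme.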 The method, boiled down: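 Endpoint fluorogenic assay at pH 5.0: compounds (0.7 nM to 77 uM) titrated against 4 nM rice enzyme and 400 uM 4-MU-alpha-glucoside for 20 min at room temperature; NaOH/glycine stop, read ex 365/em 440 nm, Hill-fitted AC50.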

The target of test [18] is Glucocorticoid receptor (Homo sapiens) (UniProt P04150). Description: GR-EFC Redistribution (AID 451; calls by dose curve; note: potency is the fitted concentration of half-maximal effect). The conditions noted are these: CHO-K1 GR-EFC translocation, beta-gal luminescence, 2 h. In short, it runs like this: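 Translocation of GR-ED fusion to nuclear EA restores b-gal, read by luminescence after 1 h room-temperature detection. Engineered CHO-K1 biosensor cells, 1,000/well, exposed 2 h at 37 C to titrations up to 46 uM final.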

The target of test [19] is Cytochrome P450 3A4 (Homo sapiens) (UniProt P08684). The test can be described thus: qHTS Assay for Activators of Cytochrome P450 3A4 (AID 885). Note: nearly all actives have a fitted effect of over 65% in size. The method, boiled down: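 Using 20nM recombinant human CYP3A4 in potassium phosphate (200mM), substrate Luciferin-PPXE at 25uM, luminescent luciferin detection followed a 60-min RT NADPH reaction; data scaled to 57 uM ketoconazole.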

Test [20] has as its target Pyruvate kinase PKM (Homo sapiens) (UniProt P14618). The test can be described thus: qHTS Assay for Activators of Human Muscle Pyruvate Kinase (AID 954; active = well fitted curve in the direction sought with a large enough effect, not every such curve was filed as active;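 note: 0% = uninhibited enzyme and -100% = no enzyme or full thiadiazolimine inhibition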). The method, boiled down: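 Screening used highly purified human pyruvate kinase M2 under submaximal activity, with PEP at its Km and ADP below Km. After an hour at room temperature, ATP was read by luciferase luminescence.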

The nature of test [21]: qHTS Assay for Identification of Small Molecule Antagonists for NFkB Signaling Pathway (AID 895; active = well fitted inhibition curve with a large enough effect in the signal ratio, with a control signal flat, not every such curve was filed as active; the % refers to the signal ratio; note: % is set by controls: 0 for no effect and ±100 for the full control effect). In short, it runs like this:
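Beta-lactamase reporter read-out (460 and 530 nm emission ratio, 405 nm excitation, 2 hrs substrate loading RT) after 5 hr stimulation with 10 pM TNF alpha in compound-treated NFkB-bla ME-180 cells in low-serum medium.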

Sequence of 3',5'-cyclic-AMP phosphodiesterase 4B (Homo sapiens) (Q07343 whole entry, looked up): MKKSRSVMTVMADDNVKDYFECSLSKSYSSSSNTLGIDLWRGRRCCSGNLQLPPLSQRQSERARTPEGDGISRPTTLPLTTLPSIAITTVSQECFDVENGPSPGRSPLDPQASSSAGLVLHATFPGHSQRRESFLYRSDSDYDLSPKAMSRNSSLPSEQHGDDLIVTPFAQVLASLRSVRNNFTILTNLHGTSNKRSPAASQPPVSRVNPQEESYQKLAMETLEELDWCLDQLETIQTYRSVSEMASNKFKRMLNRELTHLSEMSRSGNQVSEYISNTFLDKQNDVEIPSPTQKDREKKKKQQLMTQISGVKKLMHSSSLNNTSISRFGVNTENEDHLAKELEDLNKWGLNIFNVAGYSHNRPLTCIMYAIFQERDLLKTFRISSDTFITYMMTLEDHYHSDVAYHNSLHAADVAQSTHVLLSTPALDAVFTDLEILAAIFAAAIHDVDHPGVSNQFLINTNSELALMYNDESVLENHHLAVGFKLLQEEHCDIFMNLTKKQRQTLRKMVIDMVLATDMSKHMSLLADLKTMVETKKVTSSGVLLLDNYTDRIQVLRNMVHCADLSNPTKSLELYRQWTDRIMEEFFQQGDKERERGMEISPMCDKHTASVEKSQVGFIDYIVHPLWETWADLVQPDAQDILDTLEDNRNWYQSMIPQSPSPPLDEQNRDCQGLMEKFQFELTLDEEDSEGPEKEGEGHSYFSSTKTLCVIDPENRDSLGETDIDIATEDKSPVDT
Sequence of Pyruvate kinase (Leishmania mexicana) (Q27686 2-499 E452W): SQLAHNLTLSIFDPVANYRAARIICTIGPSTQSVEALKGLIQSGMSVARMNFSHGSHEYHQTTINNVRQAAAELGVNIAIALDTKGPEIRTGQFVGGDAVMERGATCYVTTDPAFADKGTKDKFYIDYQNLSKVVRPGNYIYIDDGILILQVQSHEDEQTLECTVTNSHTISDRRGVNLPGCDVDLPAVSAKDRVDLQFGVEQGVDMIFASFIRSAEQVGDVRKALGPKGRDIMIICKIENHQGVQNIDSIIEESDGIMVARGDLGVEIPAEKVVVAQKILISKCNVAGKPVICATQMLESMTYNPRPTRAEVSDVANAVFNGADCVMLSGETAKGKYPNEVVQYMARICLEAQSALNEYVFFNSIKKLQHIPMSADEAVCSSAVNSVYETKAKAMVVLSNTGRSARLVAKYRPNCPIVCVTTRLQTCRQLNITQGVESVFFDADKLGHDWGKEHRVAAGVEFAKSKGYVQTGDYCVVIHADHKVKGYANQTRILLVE
Sequence of Alpha-galactosidase A (Homo sapiens) (P06280 whole entry, looked up): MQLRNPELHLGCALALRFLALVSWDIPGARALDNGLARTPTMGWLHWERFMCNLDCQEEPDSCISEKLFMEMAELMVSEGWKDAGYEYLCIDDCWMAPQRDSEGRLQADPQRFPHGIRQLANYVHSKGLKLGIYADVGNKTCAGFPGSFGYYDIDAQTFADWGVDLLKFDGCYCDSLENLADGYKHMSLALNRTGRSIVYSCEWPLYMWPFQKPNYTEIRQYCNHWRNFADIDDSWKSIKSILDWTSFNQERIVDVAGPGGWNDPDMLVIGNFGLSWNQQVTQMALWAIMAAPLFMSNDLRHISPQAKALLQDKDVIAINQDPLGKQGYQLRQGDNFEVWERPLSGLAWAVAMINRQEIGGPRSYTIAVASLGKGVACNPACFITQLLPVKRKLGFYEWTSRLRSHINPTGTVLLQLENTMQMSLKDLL
Sequence of Cytochrome P450 1A2 (Homo sapiens) (P05177 whole entry, looked up): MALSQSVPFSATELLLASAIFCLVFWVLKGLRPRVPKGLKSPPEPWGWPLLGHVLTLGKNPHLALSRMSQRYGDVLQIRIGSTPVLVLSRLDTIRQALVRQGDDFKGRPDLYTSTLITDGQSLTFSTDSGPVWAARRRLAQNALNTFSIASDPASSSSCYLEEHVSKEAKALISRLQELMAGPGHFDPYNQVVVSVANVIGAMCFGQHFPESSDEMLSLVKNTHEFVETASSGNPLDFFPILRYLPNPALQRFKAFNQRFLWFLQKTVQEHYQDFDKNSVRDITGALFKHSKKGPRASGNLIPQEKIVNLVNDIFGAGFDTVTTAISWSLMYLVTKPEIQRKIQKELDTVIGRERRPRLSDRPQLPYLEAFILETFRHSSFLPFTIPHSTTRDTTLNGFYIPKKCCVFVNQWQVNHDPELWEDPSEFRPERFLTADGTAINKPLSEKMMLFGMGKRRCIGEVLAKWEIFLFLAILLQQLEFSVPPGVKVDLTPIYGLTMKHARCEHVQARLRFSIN
Sequence of Cytochrome P450 2D6 (Homo sapiens) (P10635 whole entry, looked up): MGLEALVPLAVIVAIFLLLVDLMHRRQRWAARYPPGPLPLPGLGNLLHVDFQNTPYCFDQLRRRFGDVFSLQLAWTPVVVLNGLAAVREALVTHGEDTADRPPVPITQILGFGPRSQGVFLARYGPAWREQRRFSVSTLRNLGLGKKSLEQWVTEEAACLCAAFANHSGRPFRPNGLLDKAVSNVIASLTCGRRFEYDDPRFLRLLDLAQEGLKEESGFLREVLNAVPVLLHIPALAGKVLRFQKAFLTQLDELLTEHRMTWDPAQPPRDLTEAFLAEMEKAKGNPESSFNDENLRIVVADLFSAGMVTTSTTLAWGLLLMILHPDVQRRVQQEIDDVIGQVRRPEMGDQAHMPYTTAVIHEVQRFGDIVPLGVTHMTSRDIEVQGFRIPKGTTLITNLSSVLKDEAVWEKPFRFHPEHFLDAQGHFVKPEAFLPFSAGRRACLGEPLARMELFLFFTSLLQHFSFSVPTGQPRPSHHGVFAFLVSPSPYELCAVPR
Sequence of Guanine nucleotide-binding protein G(i) subunit alpha-1 (Homo sapiens) (P63096 whole entry, looked up): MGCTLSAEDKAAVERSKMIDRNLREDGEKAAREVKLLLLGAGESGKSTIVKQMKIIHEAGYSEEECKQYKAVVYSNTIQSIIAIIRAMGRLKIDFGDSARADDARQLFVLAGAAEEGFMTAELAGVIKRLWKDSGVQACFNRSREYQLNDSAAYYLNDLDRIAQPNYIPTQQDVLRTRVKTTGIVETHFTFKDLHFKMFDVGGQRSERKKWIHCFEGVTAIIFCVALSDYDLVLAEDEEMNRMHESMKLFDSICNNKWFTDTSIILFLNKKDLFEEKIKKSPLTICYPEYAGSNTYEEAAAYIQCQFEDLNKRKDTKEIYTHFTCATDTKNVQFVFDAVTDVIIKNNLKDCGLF

Take `C=C[C@H]1CN2CC[C@@H]1C[C@H]2[C@@H](O)c1ccnc2ccc(OC)cc12`: the values for the activity change, negative = inhibition in [1] and in test [3] were -5.24% [at 17.2 µM] and -13% [at 17.2 µM], respectively. In addition, the Potency entry in test [2] and in test [5] was “inactive” in each case. For the same molecule, the activity, negative = inhibition in test [4] was -9.97% [at 17.2 µM]. The result in [6] was inactive.

For the molecule `CCc1cccc2c3c([nH]c12)[C@](CC)(CC(=O)O)OCC3`, the activity change, negative = inhibition was 6.07% [at 38 µM] in test [1] and -5.71% [at 38 µM] in test [3]. The Potency entry in test [2], in test [5], in test [7], in [8] and in [9] was “inactive” in each case.

Consider `Cc1ccccc1CNc1ncnc2c1ncn2[C@@H]1O[C@@H](CO)[C@H](O)[C@@H]1O`, for which the activity change, negative = inhibition in [1] is 0.479% [at 38 µM]; in [3], 10.4% [at 38 µM]. For the same molecule, the Potency result in test [2], in test [7], in test [13], in test [14] and in [17] was “inactive” in each case. Besides, the Potency in [10] was over 46 µM. In addition, the outcome in test [11], in [12], in test [15] and in test [16] was inactive.

`CCCCCCCCCCCCCCCC(=O)NC[C@@H](COP(=O)([O-])OCC[N+](C)(C)C)OCC`: the activity change, negative = inhibition is -23.3% [at 38 µM] in [1] and 16.7% [at 38 µM] (active) in [3]. Besides, the Potency entry in [2], in test [5], in test [7], in [6], in [19] and in test [17] was “inactive” each time. The Potency in [10] was over 46 µM; in test [18] it was over 46 µM; in [13], 11.2 µM (active). The molecule was classed as inactive in test [12], in test [15], in [20] and in test [16].

Turning to `C[C@@H]1c2ccccc2Cn2cc3c(c21)C(=O)c1cccc(OP(=O)(O)OCc2ccccc2)c1C3=O`, the activity change, negative = inhibition in [1] was -3.62%. The Potency is 3.16 µM (active) in [2], over 46 µM in test [10] and over 9.22 µM in [18]. Besides, the activity, negative = inhibition in test [4] was -19.6%. Besides, the Potency entry in test [5] and in test [7] was “inactive” each time.

Consider `N=C(N)SCc1cccc2c(=O)cc(-c3ccccc3)oc12`, for which the figures for the activity change, negative = inhibition in test [1] and in test [3] were 28% and -23%, respectively. Moreover, the Potency is 0.126 µM (active) in test [2], over 46 µM in test [10], over 9.22 µM in [18] and 2.51 µM (active) in test [8]. Also, the Potency entry in test [5], in test [7] and in [19] was “inactive” in each case.

On to `COc1cc2c3cc1Oc1cc(ccc1O)C[C@@H]1c4c(cc(OC)c(O)c4Oc4ccc(cc4)C[C@H]3[N+](C)(C)CC2)CC[N+]1(C)C`, for which the activity change, negative = inhibition was 5.87% in test [1] and 0.638% in test [3]. In addition, the Potency result in test [2], in test [5], in test [7] and in [9] was “inactive” each time. In test [4], the activity, negative = inhibition was 21.4%.

As for `Nc1c2c(nc3ccccc13)CCC[C@H]2O`, the activity change, negative = inhibition in test [1] is 1.75% [at 38 µM]; in test [3], 0.441% [at 38 µM]. In addition, the Potency in test [2] is 10 µM (active); in [10], over 46 µM; in test [18] it was over 46 µM. In addition, the Potency result in test [5], in test [7], in [6], in test [21], in test [13] and in test [14] was “inactive” each time. Further, the Potency result in test [17] is “inactive”. The molecule was classed as inactive in [11], in test [12], in test [15] and in test [16].
